# Test results taken from PubChem BioAssay (EPA / NIEHS).
# Results filed as inconclusive are left out. The source holds several records for some structures; these can differ, active in one and inactive in another. Calls of active or inactive are those of the source. How the source made its calls, unless noted: active means hit-call score of the fitted dose curve at least 0.9, where 1 is the maximum; inconclusive means response in the unintended direction; inactive means score below 0.9.
# What was measured:
# [1] = biological target: Peroxisome proliferator-activated receptor gamma (Homo sapiens) (UniProt P37231); test: NVS_NR_hPPARg: NovaScreen (NVS) Nuclear Receptor Binding Assay for human Peroxisome Proliferator-activated Receptor gamma (PPARg) (AID 2283370)
# In short: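 Cell-free fluorescence polarization binding to human PPARg protein, read 2 h after dosing. Primary screen in duplicate at 25 uM, actives followed in concentration series; loss of signal relative to DMSO scored.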
# [2] = biological target: human Dopamine Transporter (DAT), SLC6A3 (gene 6531) (UniProt Q01959); test: NVS_TR_hDAT: NovaScreen (NVS) Transporter Assay for human Dopamine Transporter (DAT) (AID 2283374);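 further: activity means loss of bound radioligand signal relative to DMSO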
# In short: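 Extracted human SLC6A3 protein incubated 1 h with radioligand and test chemical; bound fraction separated on filters and counted. Single 25 uM duplicate screen preceded concentration-response follow-up; positive and negative controls on every plate.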
# [3] = biological target: mouse Estrogen Receptor alpha (Era), Esr1 (gene 13982) (UniProt P19785); test: NVS_NR_mERa: NovaScreen (NVS) Nuclear Receptor Binding Assay for mouse Estrogen Receptor alpha (Era) (AID 2283378);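 further: hit means loss of bound radioligand signal relative to DMSO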
# In short: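 Cell-free radioligand competitive displacement binding, read by filter-based scintillation counting 18 h after dosing. Primary screen run in duplicate at 25 uM, actives retested in concentration series; loss of signal versus DMSO.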
# [4] = biological target: Estrogen receptor beta (Homo sapiens) (UniProt Q92731); test: OT_ER_ERbERb_1440: Odyssey Thera (OT) 24-hour HEK293T Protein-Complementation Assay for Estrogen Receptor-beta/-beta Homodimer (AID 2283380);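 further: fluorescence gain from ER beta LBD homodimer complementation read by laser scanning cytometry; scored as signal increase over DMSO baseline for both agonists and antagonists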
# In short: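 HEK293T cells stably expressing human ER-beta LBD (aa 310-547) PCA homodimer pair, dosed 24 h; formaldehyde-fixed, Draq5-stained. Readout: increase in nuclear (agonist) or nuclear plus cytoplasmic (antagonist) fluorescence intensity versus DMSO, gain-of-signal fitting.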
# [5] = biological target: Estrogen receptor (Homo sapiens) (UniProt P03372); test: OT_ERa_GFPERaERE_0480: Odyssey Thera (OT) 8-hour HeLa Transcription Induction Assay for Estrogen Receptor (AID 2283381; active means hit-call score of the fitted dose curve at least 0.9, where 1 is the maximum; inactive means score below 0.9)
# In short: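 An 8 h HeLa transcription-induction format with a GFP reporter under ERE control, read by fluorescence microscopy; single endpoint fitted positively with DMSO as baseline.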
# [6] = biological target: human Serotonin Transporter (SERT), SLC6A4 (gene 6532) (UniProt P31645); test: NVS_TR_hSERT: NovaScreen (NVS) Transporter Assay for human Serotonin Transporter (SERT) (AID 2283372)
# In short: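 Human platelet membrane preparation; displacement of radioligand from serotonin transporter measured after 1 h by filtration and scintillation counting. Single 25 uM duplicate screen, then concentration series for actives, with DMSO as negative baseline.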
# [7] = system: rat Norepinephrine Transporter (NET), gene 83511; test: NVS_TR_rNET: NovaScreen (NVS) Transporter Assay for rat Norepinephrine Transporter (NET) (AID 2283373)
# In short: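 Competitive radioligand displacement at the rat NET using forebrain membrane preparations, 1 h incubation, filter-based scintillation readout. Primary testing in duplicate at a single 25 uM concentration; confirmed actives retested across concentrations.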
# [8] = biological target: human Norepinephrine Transporter (NET), SLC6A2 (gene 6530) (UniProt P23975); test: NVS_TR_hNET: NovaScreen (NVS) Transporter Assay for human Norepinephrine Transporter (NET) (AID 2283377);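 further: cell-free membrane protein extracted from CHO cells expressing human NET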;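 on AC50: displacement of radioligand from human NET seen as loss of scintillation signal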
# In short: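 In this cell-free binding screen, chemicals at 25 uM (duplicate) compete with a radioligand for CHO-derived human NET over 1 hour, with filter-based radiodetection.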
# [9] = biological target: rat Serotonin Transporter (SERT), Slc6a4 (gene 25553) (UniProt P31652); test: NVS_TR_rSERT: NovaScreen (NVS) Transporter Assay for rat Serotonin Transporter (SERT) (AID 2283375)
# In short: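 Rat forebrain membranes; radioligand displacement at SERT read by filter-based scintillation counting, 1 h after dosing. Screened in duplicate at 25 uM, actives then run in concentration series; loss of signal versus DMSO baseline.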
# [10] = biological target: Agonist Androgen Response Element (ARE), AR (gene 367) (UniProt P10275); test: OT_AR_ARELUC_AG_1440: Odyssey Thera (OT) 24-hour CHO-K1 Luciferase Assay for Agonist Androgen Response Element (ARE) (AID 2283379)
# In short: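 Luminescence increase above DMSO, read after a 24 h compound treatment of CHO-K1 cells expressing an androgen response element luciferase reporter, gives the single primary endpoint; concentration-response fitting used the positive direction.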
# Peroxisome proliferator-activated receptor gamma (Homo sapiens), sequence (P37231 whole entry, looked up): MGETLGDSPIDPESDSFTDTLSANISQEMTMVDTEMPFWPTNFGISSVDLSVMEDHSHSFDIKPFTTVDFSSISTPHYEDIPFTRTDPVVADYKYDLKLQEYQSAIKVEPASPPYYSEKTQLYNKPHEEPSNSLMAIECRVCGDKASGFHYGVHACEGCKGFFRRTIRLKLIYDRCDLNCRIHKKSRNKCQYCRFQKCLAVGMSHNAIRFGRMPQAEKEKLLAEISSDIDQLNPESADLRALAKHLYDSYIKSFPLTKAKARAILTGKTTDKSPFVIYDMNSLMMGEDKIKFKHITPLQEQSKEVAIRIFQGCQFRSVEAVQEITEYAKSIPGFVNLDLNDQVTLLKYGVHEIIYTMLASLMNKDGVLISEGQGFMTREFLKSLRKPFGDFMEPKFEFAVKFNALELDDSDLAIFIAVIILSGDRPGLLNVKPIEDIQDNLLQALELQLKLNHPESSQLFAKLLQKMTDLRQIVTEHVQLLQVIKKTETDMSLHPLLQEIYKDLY
# rat Serotonin Transporter (SERT), Slc6a4 (gene 25553), sequence (P31652 whole entry, looked up): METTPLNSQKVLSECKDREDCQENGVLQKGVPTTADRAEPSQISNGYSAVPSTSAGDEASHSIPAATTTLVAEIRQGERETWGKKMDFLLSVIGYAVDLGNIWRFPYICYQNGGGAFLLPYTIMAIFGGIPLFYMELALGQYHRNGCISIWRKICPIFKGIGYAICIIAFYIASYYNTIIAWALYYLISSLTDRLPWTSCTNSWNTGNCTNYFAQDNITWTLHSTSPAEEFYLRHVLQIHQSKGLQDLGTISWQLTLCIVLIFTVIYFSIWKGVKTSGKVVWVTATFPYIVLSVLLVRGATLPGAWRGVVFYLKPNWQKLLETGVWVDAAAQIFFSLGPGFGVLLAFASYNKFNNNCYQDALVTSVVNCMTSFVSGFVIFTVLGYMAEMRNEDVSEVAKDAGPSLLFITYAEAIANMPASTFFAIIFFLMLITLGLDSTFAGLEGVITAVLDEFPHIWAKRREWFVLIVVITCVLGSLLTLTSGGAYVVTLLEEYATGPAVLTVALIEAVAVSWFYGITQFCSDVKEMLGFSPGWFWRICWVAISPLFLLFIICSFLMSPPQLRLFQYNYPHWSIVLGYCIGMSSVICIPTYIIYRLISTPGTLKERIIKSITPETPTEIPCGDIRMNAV
# Agonist Androgen Response Element (ARE), AR (gene 367), sequence (P10275 whole entry, looked up): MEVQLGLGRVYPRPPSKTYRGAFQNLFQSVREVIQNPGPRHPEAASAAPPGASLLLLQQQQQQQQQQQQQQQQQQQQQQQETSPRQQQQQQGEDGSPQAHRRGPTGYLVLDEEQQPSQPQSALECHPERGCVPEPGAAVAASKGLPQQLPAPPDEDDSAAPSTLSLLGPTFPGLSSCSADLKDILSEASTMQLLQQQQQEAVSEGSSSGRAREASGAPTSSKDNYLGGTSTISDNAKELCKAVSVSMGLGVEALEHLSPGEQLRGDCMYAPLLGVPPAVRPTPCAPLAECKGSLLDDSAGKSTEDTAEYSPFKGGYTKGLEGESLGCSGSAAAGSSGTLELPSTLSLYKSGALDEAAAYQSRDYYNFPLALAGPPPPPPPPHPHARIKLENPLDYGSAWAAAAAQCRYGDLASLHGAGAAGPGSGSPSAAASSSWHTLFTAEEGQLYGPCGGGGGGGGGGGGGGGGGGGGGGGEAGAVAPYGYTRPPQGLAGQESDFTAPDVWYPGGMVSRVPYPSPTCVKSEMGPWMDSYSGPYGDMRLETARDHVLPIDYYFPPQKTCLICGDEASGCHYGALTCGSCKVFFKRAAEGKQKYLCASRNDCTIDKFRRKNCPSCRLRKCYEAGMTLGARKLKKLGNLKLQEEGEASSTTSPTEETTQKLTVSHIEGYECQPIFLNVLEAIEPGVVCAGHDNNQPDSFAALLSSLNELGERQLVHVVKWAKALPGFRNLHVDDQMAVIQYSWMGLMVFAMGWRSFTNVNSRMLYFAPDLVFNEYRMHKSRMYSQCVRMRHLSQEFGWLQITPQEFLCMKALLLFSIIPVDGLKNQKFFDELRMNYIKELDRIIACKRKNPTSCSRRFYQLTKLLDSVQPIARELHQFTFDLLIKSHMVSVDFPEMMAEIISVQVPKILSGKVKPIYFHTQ
# mouse Estrogen Receptor alpha (Era), Esr1 (gene 13982), sequence (P19785 whole entry, looked up): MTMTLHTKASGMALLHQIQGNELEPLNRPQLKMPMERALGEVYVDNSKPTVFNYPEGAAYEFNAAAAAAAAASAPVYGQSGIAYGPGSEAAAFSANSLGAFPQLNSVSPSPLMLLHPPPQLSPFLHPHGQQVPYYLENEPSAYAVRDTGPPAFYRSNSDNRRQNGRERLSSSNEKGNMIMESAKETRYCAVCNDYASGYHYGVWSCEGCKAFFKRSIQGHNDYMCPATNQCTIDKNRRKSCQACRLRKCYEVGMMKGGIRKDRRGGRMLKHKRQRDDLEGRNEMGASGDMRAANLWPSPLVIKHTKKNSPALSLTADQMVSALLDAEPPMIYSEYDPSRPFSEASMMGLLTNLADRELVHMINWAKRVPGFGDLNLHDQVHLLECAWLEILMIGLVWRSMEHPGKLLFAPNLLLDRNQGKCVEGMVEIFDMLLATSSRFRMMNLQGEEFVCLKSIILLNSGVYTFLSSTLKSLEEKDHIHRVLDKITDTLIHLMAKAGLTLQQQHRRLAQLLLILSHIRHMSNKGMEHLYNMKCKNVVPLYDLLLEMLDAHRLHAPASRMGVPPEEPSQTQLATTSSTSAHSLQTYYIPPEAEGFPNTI
# Estrogen receptor (Homo sapiens), sequence (P03372 whole entry, looked up): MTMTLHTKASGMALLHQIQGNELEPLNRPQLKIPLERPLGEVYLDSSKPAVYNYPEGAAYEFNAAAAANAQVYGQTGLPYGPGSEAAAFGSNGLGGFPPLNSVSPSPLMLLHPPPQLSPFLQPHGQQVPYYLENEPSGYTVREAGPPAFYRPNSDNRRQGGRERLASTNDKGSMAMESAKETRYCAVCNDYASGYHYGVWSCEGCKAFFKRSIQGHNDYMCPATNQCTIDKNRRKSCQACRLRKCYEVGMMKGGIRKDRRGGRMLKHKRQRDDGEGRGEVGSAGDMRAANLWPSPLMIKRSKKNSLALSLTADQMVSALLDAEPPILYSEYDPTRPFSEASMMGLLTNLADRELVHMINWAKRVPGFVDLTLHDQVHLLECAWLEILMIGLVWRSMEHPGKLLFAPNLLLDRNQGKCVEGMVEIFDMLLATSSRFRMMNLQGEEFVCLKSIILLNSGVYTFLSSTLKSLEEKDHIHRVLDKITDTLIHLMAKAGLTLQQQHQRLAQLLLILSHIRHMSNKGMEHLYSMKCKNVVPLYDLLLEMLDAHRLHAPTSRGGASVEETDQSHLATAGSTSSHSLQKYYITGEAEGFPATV
# Estrogen receptor beta (Homo sapiens), sequence (Q92731 whole entry, looked up, the tested form may be a part): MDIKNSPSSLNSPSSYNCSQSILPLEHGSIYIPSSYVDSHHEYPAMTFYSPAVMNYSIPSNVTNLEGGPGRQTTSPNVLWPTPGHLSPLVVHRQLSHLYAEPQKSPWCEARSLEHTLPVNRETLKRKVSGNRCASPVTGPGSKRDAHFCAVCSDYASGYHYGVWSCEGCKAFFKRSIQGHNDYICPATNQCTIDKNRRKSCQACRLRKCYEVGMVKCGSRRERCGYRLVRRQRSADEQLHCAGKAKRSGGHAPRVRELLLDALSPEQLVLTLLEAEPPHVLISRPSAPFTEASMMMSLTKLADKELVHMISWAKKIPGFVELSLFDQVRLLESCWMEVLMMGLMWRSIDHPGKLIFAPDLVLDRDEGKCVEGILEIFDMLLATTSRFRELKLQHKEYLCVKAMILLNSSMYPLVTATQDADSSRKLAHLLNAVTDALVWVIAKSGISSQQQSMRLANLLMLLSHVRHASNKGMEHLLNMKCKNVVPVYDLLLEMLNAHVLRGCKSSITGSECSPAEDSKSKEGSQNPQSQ
# human Norepinephrine Transporter (NET), SLC6A2 (gene 6530), sequence (P23975 whole entry, looked up): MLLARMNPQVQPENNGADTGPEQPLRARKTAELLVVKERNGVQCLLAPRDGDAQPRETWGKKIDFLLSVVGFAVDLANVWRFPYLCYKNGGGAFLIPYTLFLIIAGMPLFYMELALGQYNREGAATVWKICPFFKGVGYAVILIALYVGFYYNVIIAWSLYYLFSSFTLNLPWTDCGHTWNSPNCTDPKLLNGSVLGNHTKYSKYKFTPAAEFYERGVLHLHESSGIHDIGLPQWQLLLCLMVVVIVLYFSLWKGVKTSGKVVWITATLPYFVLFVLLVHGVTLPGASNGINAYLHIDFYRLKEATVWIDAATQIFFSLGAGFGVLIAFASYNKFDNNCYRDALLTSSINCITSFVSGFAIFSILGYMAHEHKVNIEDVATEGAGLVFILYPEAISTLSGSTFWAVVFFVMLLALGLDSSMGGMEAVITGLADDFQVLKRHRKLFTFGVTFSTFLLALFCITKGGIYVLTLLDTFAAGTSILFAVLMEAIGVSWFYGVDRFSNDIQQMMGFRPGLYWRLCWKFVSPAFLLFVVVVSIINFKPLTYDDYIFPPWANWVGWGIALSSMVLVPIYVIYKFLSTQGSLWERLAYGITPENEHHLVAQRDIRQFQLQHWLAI
# human Dopamine Transporter (DAT), SLC6A3 (gene 6531), sequence (Q01959 whole entry, looked up): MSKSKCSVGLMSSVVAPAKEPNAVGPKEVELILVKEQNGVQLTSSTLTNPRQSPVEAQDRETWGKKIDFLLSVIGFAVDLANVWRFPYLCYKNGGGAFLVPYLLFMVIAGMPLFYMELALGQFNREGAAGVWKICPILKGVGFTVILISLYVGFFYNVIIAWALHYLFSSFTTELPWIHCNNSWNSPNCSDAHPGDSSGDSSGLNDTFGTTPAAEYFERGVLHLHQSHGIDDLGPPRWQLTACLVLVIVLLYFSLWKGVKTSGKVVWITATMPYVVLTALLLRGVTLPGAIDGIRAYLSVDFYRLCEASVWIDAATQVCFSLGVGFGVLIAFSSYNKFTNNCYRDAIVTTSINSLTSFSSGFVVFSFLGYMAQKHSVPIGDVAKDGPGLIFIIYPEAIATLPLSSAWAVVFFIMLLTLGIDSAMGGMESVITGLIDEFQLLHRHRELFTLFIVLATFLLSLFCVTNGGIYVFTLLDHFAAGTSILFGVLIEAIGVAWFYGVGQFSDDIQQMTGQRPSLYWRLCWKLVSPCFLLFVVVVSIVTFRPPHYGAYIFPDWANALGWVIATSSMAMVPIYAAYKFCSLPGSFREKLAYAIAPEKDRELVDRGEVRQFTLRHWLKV
structure (smiles),measurement,setting,value
CCCCCc1ccc(N)cc1,outcome,[1],inactive
same,AC50,[2],8.47 µM (active)
same,AC50,[3],45.9 nM (active)
same,outcome,[3],inactive
same,outcome,[4],inactive
same,outcome,[5],inactive
CCOC(=O)O[C@H](C)OC(=O)c1ccc2c(c1)cc(C(=O)NC1CCN(C(C)C)CC1)n2Cc1cc(-c2ccc(Cl)s2)on1,outcome,[6],inactive
same,AC50,[7],15.5 µM (active)
same,AC50,[2],3.21 µM (active)
same,AC50,[8],1.95 µM (active)
same,outcome,[4],inactive
same,AC50,[5],19.6 µM (active)
O=C1O[C@H]([C@@H](O)CO)C(O)=C1O,outcome,[1],inactive
same,outcome,[4],inactive
CC(C)(C)c1csc(-c2cc3cc(OCc4ccccc4CC(=O)O)ccc3o2)n1,AC50,[1],0.00229 µM (active)
same,outcome,[4],inactive
same,outcome,[5],inactive
CCCOC(=O)c1cc(O)c(O)c(O)c1,outcome,[1],inactive
same,AC50,[2],10.8 µM (active)
same,outcome,[3],inactive
same,AC50,[4],12.7 µM (active)
same,outcome,[5],inactive
NCc1cccc(C2CCN(C(=O)c3ccc(C#Cc4ccccc4F)o3)CC2)c1,AC50,[1],5.98 µM (active)
same,outcome,[6],inactive
same,AC50,[7],18.9 µM (active)
same,AC50,[2],1.79 µM (active)
same,AC50,[9],16.7 µM (active)
same,AC50,[8],4.42 µM (active)
same,outcome,[10],inactive
same,outcome,[5],inactive
CC1=CC(=O)/C(=C(/C)O)C(=O)O1,outcome,[1],inactive
same,outcome,[4],inactive
same,outcome,[5],inactive
c1ccc2n[nH]nc2c1,outcome,[1],inactive
same,outcome,[4],inactive
c1ccc2ccccc2c1,outcome,[1],inactive
same,outcome,[5],inactive
CCN(CC)C(=O)c1cc(S(=O)(=O)Cc2ccccc2)c(N2CCC(c3ccccc3)CC2)cc1N(CC)CCN(C)C,AC50,[2],5.63 µM (active)
same,AC50,[8],10.4 µM (active)
same,AC50,[3],2540 nM (active)
same,outcome,[4],inactive
same,outcome,[5],inactive
O=c1[nH]sc2ccccc12,AC50,[2],21.4 µM (active)
same,outcome,[4],inactive
same,AC50,[5],91.7 µM (active)
CC[C@@H]1C[C@H](N(Cc2cc(C(F)(F)F)cc(C(F)(F)F)c2)C(C)=O)c2cc(C(F)(F)F)ccc2N1C(=O)OC(C)C,outcome,[4],inactive
same,outcome,[5],inactive
CCN(Cc1cccc(S(=O)(=O)O)c1)c1ccc(C(=C2C=CC(=[N+](CC)Cc3cccc(S(=O)(=O)O)c3)C=C2)c2ccccc2S(=O)(=O)[O-])cc1,outcome,[4],inactive
same,outcome,[5],inactive
COCC(C)OCC(C)OCC(C)O (centres undefined),outcome,[10],inactive
same,outcome,[4],inactive
same,outcome,[5],inactive
CCCCCCCCCCCO,outcome,[3],inactive
same,outcome,[4],inactive
same,outcome,[5],inactive
CCO[Si](CCCNC(N)=O)(OCC)OCC,outcome,[4],inactive
same,outcome,[5],inactive
OCCO,outcome,[10],inactive
same,outcome,[5],inactive
Cc1cn([C@H]2C[C@H](N=[N+]=[N-])[C@@H](CO)O2)c(=O)[nH]c1=O,outcome,[8],inactive
same,outcome,[5],inactive
O=C(OCCCCCCOC(=O)c1ccccc1)c1ccccc1,outcome,[8],inactive
same,outcome,[5],inactive
CC(C)(C)c1cc(/C=C2\SC(N)=NC2=O)cc(C(C)(C)C)c1O,outcome,[3],inactive
same,outcome,[4],inactive
same,outcome,[5],inactive
NC(=O)c1nc(-c2cccc(-c3cc(F)ccc3OCC(F)(F)C(F)(F)F)c2)n[nH]1,outcome,[4],inactive
same,outcome,[5],inactive
COc1cccc([C@H](O)C2CCN(CCc3ccc(F)cc3)CC2)c1OC,AC50,[9],8.09 µM (active)
same,outcome,[4],inactive
same,outcome,[5],inactive
c1ccc(C[n+]2cccc3ccccc32)cc1,AC50,[2],9.52 µM (active)
same,AC50,[9],6.24 µM (active)
same,AC50,[8],15.4 µM (active)
same,outcome,[4],inactive
same,outcome,[5],inactive
Cc1ccc2oc(CN(Cc3ccccc3)C(=O)Nc3c(F)cc(F)cc3F)c(-c3ccc(Cl)cc3)c2c1,outcome,[4],inactive
same,outcome,[5],inactive
CC(C)(c1cc(Br)c(O)c(Br)c1)c1cc(Br)c(O)c(Br)c1,outcome,[3],inactive
same,outcome,[4],inactive
CCCCCCCCCC(=O)O,outcome,[2],inactive
same,outcome,[10],inactive
Cc1cccc2ccccc12,outcome,[5],inactive
O=C(O)c1ccccc1C(=O)OCc1ccccc1,outcome,[5],inactive
CCN(Cc1cccnc1)C(=O)c1cccc(Cl)c1[C@]1(C)C(=O)N(Cc2ccc(OC)cc2OC)c2ccc(Cl)cc21,outcome,[10],inactive
same,outcome,[4],inactive
same,outcome,[5],inactive
CCCCCCCCCCCCO,outcome,[4],inactive
same,outcome,[5],inactive
CCCCCCCCN(C)CCCCCCCC,outcome,[3],inactive
same,outcome,[10],inactive
same,outcome,[5],inactive
O=c1ccc2ccccc2o1,outcome,[4],inactive
same,outcome,[5],inactive
CC(=O)N1CCN(c2ccc(OC[C@H]3CO[C@](Cn4ccnc4)(c4ccc(Cl)cc4Cl)O3)cc2)CC1,AC50,[2],11.2 µM (active)
same,AC50,[8],9.91 µM (active)
same,outcome,[3],inactive
same,outcome,[4],inactive
same,AC50,[5],81.2 µM (active)
O=C=NCCCCCCN=C=O,AC50,[2],16.3 µM (active)
same,outcome,[4],inactive
same,outcome,[5],inactive
CCCC(=O)OCCC(C)C,outcome,[10],inactive
same,outcome,[5],inactive
Cc1ccc(C(C)C)cc1,outcome,[10],inactive
same,outcome,[5],inactive
C[C@]12CC[C@@H]3c4ccc(O)cc4CC[C@H]3[C@@H]1CCC2=O,AC50,[9],4.96 µM (active)
same,AC50,[3],7.03 nM (active) [middle of 4 runs]
same,outcome,[3],inactive
